Assay results as given in PubChem BioAssay AID485346 (Sanford-Burnham Center for Chemical Genomics, 2010).
In all, about 330,000 compounds went through this assay and about 10,000 (3%) were called active. The entries come from a sample that favours actives as a whole. Unmarked numbers belong to inactive results.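 How the source made its calls: active means inhibition of at least 50% at 8 µM in the primary screen; inactive means the rest.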

Target: Protein Mdm4 (Homo sapiens) + E3 ubiquitin-protein ligase Mdm2 (Homo sapiens) (UniProt O15151+Q00987)
Test: inhibitors of human Mdm2-MdmX association, primary screen, cell-based, luminescence, split luciferase, SaOS-2, uHTS (AID 485346)
Conditions: SaOS-2 split-luciferase Mdm2/MdmX complementation, at 8 µM, active compounds read high

Protein Mdm4 (Homo sapiens) + E3 ubiquitin-protein ligase Mdm2 (Homo sapiens), sequence (O15151 whole entry, looked up): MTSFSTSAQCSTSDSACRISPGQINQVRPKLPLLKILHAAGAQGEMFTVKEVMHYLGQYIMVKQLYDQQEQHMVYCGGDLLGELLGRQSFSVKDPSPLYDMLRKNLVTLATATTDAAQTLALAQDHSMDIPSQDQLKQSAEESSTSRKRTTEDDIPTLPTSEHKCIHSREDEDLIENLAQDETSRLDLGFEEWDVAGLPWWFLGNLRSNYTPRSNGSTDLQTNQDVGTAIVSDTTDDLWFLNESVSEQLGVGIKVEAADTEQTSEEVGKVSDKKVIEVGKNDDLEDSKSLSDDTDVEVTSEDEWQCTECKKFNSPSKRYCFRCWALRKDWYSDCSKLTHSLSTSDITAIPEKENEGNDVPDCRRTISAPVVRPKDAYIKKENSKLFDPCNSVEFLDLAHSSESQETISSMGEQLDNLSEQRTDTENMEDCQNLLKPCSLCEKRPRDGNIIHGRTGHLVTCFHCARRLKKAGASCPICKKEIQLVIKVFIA
Protein Mdm4 (Homo sapiens) + E3 ubiquitin-protein ligase Mdm2 (Homo sapiens), sequence (Q00987 whole entry, looked up): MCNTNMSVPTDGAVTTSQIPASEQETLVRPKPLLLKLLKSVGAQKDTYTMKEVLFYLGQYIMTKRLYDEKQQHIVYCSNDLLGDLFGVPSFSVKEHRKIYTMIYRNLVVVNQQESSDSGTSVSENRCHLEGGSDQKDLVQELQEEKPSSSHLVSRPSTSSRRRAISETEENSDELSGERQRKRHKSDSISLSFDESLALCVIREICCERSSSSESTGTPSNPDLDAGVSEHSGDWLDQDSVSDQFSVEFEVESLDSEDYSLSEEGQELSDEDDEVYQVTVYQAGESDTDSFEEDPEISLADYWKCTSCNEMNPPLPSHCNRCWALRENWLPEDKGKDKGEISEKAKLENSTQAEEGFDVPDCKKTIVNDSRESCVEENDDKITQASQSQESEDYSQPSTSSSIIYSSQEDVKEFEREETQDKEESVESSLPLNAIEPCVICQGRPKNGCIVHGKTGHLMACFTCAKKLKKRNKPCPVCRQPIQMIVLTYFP

Structure (SMILES)	inhibition
COc1cc2c(cc1OC)C(C)N(S(=O)(=O)c1cnc(Cl)c(Cl)c1)CC2 (stereo not drawn)	80.7% (active)
COc1cccc(Cn2cc(/C=N/NC(=O)c3cc(O)cc(O)c3)c3ccccc32)c1	23.5%
CCOc1cc(NC(=O)c2ccco2)c(OCC)cc1NC(=O)COc1ccccc1	55.2% (active)
Brc1ccccc1/C=N/Nc1nc2ccccc2o1	36.2%
Cc1ccc(Nc2nc(N3CCOCC3)nc(N3CCOCC3)n2)cc1Cl	48.2%
CCCCCCCCCCOC(=O)C[N+](C)(C)CC1CCCCC1O (stereo not drawn)	23.5%
Cc1nc2cc(C(F)(F)F)ccc2n1CCNc1nc(-c2cc(Cl)c(N)c(Cl)c2)cs1	27.1%
Cc1csc(=O)n1CCC(=O)OCC(=O)NNC(=O)c1ccc(Br)cc1	8.79%
Cc1ccc(N(Cc2cc3ccccc3[nH]c2=O)C(=O)c2cccs2)cc1	-12.3%
Cc1cc(C)nc(S/C=C/C(=O)c2ccccc2)n1	65.8% (active)
Cc1nc2c(C(=O)NCc3cccs3)cnn2c(C)c1Cc1ccc(F)cc1	5.96%
NC(=O)c1cc2ccccc2o/c1=N/NC(=O)c1cccc(F)c1	1.22%
Cc1cccc(C)c1NC(=O)CSc1ccc([N+](=O)[O-])cn1	7.43%
COc1cccc(/C=N/NC(=O)c2[nH]nc3c2CCc2ccccc2-3)c1O	74.6% (active)
CCN(C(=O)Cc1c(C(=O)O)n(CC)c2ccccc12)c1ccccc1C	13.2%
CC(=O)c1c(C)[nH]c(C(=O)OCC(=O)NCCC(C)C)c1C	17.9%
CCN(CC)CCC(c1ccc2c(c1)OCO2)c1c(OC)cc(OC)c2c(-c3ccccc3)cc(=O)oc12 (stereo not drawn)	76.1% (active)
Cc1ccc(NC(=S)NC(NC(=O)Cc2cccc3ccccc23)C(Cl)(Cl)Cl)cc1 (stereo not drawn)	79.8% (active)
O=C(N/N=C/c1ccc([N+](=O)[O-])cc1)c1c[nH]c2ccccc12	12%
COc1ccc(-c2nn(-c3ccccc3)cc2/C=N/Nc2ccccn2)cc1OC	34.3%

Structure (SMILES)	inhibition
CC[n+]1cc(C)ccc1/C=C/c1ccc(N(C)C)cc1	81.1% (active)
O=C1CC(N2CCN(C(c3ccccc3)c3ccccc3)CC2)C(=O)N1 (stereo not drawn)	28.3%
O=C(/C=C/c1ccc(OCc2c(F)cccc2Cl)cc1)N1CCOCC1	88.9% (active)
CCCc1nc(NCc2ccc3c(c2)OCO3)c2nnn(Cc3ccccc3Cl)c2n1	75.2% (active)
COc1ccccc1CCNC(=O)C1CCN(C(=O)/C=C/c2ccccc2)CC1	-2.9%
COc1cccc(OC)c1C(=O)Nc1ccc2c(c1)n(C)c(=O)n2C	6.22%
CC1CC(C)CN(S(=O)(=O)c2cccc(C(=O)N3C(=O)c4cccc(N)c4C3=O)c2)C1 (stereo not drawn)	19.4%
CCCn1nc(C(=O)NNC(=O)CSCC(=O)Nc2cc(C)on2)c2ccccc2c1=O	-23.6%
C/C(=N\NC(=O)Cc1ccc(Br)cc1)c1cccnc1	9.71%
Cc1[nH]n(C(N)=S)c(=O)c1N=Nc1ccc(Cl)cc1Cl	-31.8%
O=C1Nc2cc(C(=O)N3CCC(N4CCCCC4)CC3)ccc2S/C1=C\c1ccccc1	54.5% (active)
C=C(C)c1cccc(C(C)(C)NC(=O)NCCN(CC)CC)c1	14.6%
CC(C)(C)c1ccc(/C=C/C(=O)Nc2ncccn2)cc1	-199%
C=CCn1c(CNS(=O)(=O)c2ccc(Br)cc2)nnc1SC	20.2%
Cc1nnc(N/N=C/C2CC=CCC2)[nH]c1=O (stereo not drawn)	12.6%
Oc1ccccc1N1CCN(c2ncnc3sc(-c4ccccc4)cc23)CC1	81.3% (active)
CN(C(=O)CSc1nncc2ccccc12)C1CCCCC1	-30.3%
CCc1ccc(NC(=O)C(C)OC(=O)/C=C/c2cccc([N+](=O)[O-])c2)cc1 (stereo not drawn)	-11%
Cc1[nH]n(-c2ccccc2)c(=O)c1/C=N/NC(=O)c1ccoc1C	37.2%
COC(=O)c1ccccc1NC(=O)C1CC(=O)N(c2ccc(OC)cc2)C1 (stereo not drawn)	15.5%

Structure (SMILES)	inhibition
COC(=O)c1ccc(COC(=O)c2cnc(Cl)c(Cl)c2)cc1	0.646%
O=C(Nc1cc(C(F)(F)F)ccc1Cl)C(=O)N1CCCCC1	4.88%
COc1cc(OC)c(C(=O)NNC(=O)c2ccccc2-n2cccc2)cc1OC	12.8%
Cc1ccc(-n2c(=O)cc(N3CCN(Cc4ccccc4)CC3)[nH]c2=O)cc1	27.6%
COCCNC(=O)c1ccc(S(=O)(=O)c2ccc(Cl)cc2)c(NC(C)=O)c1	14.7%
CC1C(=O)NC(=O)C1c1ccccc1 (stereo not drawn)	10.9%
O=C1NC(c2cc3c(cc2Cl)OCO3)Oc2ccccc21 (stereo not drawn)	2.99%
Oc1ccc(-c2cccc(-c3ccc(O)cc3)c2)cc1	-24.2%
CSc1ccc(-c2c(C#N)c(N)nc3c2c(C)nn3-c2ccccc2)cc1	40.5%
CCOc1ccc(C(=O)CCC(=O)Nc2ccncc2)cc1	13.9%
CN(Cc1ccccc1)CC(O)COc1ccc(CNCc2cc3ccccc3s2)cc1 (stereo not drawn)	51.9% (active)
C=CCOc1ccc(/C=C/C(=O)OC(C)C(=O)Nc2ccc(NC(C)=O)cc2)cc1 (stereo not drawn)	4.16%
Cn1c(CC(=O)NNC(=O)c2ccccc2F)nc2ccccc21	8.1%
O=C(COC(=O)c1cnccn1)Nc1ccc(Cl)cc1C(F)(F)F	-11.4%
CCOC(=O)C1=C(C)c2ccccc2OC1(C)C(=O)OCC (stereo not drawn)	11.2%
O=C1C(=O)N(CC2COc3ccccc3O2)c2ccccc21 (stereo not drawn)	26.1%
O=C(NCCc1ccc(F)cc1)c1ccc(S(=O)(=O)N2CCCCC2)cc1	0.124%
COc1ccccc1NC(=O)CCCc1c[nH]c2ccccc12	-3.5%
